Laboratory results as given in PubChem BioAssay (Tox21).
“And” between values parts separate entries of the source, which are not always exact repeats. Equal values may be shown once. Inconclusive results are not listed. A call without a number means that no potency is given here. The source made the active and inactive calls. The call rests on the fitted dose curve; in most records, active means well fitted curve in the direction sought with a large enough effect in the repeat runs; inconclusive means weak or mixed curves; inactive means no such curve, though single readings can be large; an effect the other way counts as inactive or inconclusive. Starred links: 1 amine or outer side, 2 acyl side, 3 side chain; linkers in the order of their positions; H or OH if unused. Positions of bridges follow the written chain, without caps; N, C: chain ends. Non-standard residues stand in square brackets, D forms with d. Residues, ends and D or L forms follow the SMILES beside them. *: point of attachment. X5 = NC1=N[C@@H]([C@H](N[*:1])C(=O)[*:2])C[C@H](O)N1; ΔAla(Z-3-ureido) = NC(=O)N/C=C(\N)C(=O)O; pGlu = O=C1CC[C@@H](C(=O)O)N1; β3hOrn = NCCC[C@H](N)CC(=O)*; Dap = NC[C@H](N)C(=O)O

What was measured:
[1] = qHTS assay to identify small molecule antagonists of the glucocorticoid receptor (GR) signaling pathway - cell viability counter screen (AID 720693); further: nearly all actives have a fitted effect of over 55% in size
[2] = qHTS assay for identifying genotoxic compounds that show differential cytotoxicity against isogenic chicken DT40 cell lines with known DNA damage response pathways - wild type cell line (AID 743012); further: nearly all actives have a fitted effect of over 60% in size; further: potency means the concentration at half of the fitted maximal effect
Method in brief: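 First, wild type DT40 cells were plated at 300 per well and equilibrated about 0.5 h at 37 C/5% CO2. Next, compounds in DMSO were added and exposure lasted 40 h. Finally, CellTiter-Glo was added for 30 min at room temperature and luminescence recorded.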

[3] = qHTS assay for identifying genotoxic compounds that show differential cytotoxicity against isogenic chicken DT40 cell lines with known DNA damage response pathways - Rev3 mutant cell line (AID 743014); further: nearly all actives have a fitted effect of over 55% in size; further: potency means the concentration at half of the fitted maximal effect
[4] = qHTS assay for identifying genotoxic compounds that show differential cytotoxicity against isogenic chicken DT40 cell lines with known DNA damage response pathways - Rad54/Ku70 mutant cell line (AID 743015); further: nearly all actives have a fitted effect of over 60% in size; further: potency means the concentration at half of the fitted maximal effect
[5] = qHTS assay to identify small molecule antagonists of the androgen receptor (AR) signaling pathway - cell viability counter screen (AID 743033; further: nearly all actives have a fitted effect of over 45% in size)
[6] = qHTS assay to identify small molecule antagonists of the androgen receptor (AR) signaling pathway using the MDA cell line - cell viability counter screen (AID 743041; further: nearly all actives have a fitted effect of over 45% in size)
Method in brief: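 MDA-kb2 AR-luc cells (MMTV-luciferase, AR/GR responsive) treated with compounds plus R1881 agonist for 16 h at 37C. CellTiter-Fluor added at 15.5 h; fluorescence read after 30 min in the same wells.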

SMILES | Potency [1] | Potency [2] | Potency [3] | Potency [4] | Potency [5] | Potency [6]
CC[C@H](C)[C@H](NC(=O)[C@H](Cc1ccccc1)NC(=O)[C@H](C)NC(=O)[C@H](CC(=O)O)NC(=O)[C@H](CCCCN)NC(=O)[C@H](CO)NC(=O)[C@@H]1CCCN1C(=O)[C@@H]1CCC(=O)N1)C(=O)NCC(=O)N[C@@H](CC(C)C)C(=O)N[C@@H](CCSC)C(N)=O ([pGlu]PSKDAFIGLM-NH2) | inactive | inactive | inactive | inactive | inactive | inactive
Cc1onc(-c2ccccc2)c1C(=O)N[C@@H]1C(=O)N2[C@@H]1SC(C)(C)[C@@H]2C(=O)O | inactive | inactive | inactive | inactive | inactive | inactive
CC(=O)N[C@@H]1C(O[C@H]2O[C@H](C(=O)O)C(O)[C@H](O)[C@H]2O)[C@H](O)[C@@H](CO)O[C@H]1O[C@@H]1C(C(=O)O)O[C@@H](O[C@H]2[C@H](O)[C@@H](CO)OC(O)[C@@H]2NC(C)=O)[C@H](O)[C@H]1O (some centres not stated) | inactive | inactive | inactive | inactive | inactive | inactive
COc1ccc(C(=O)CCC(=O)O)c2ccccc12 | inactive | inactive | inactive | inactive | inactive | inactive
CC1=C(/C=C/C(C)=C/C=C/C(C)=C/C(=O)Oc2c(C)c(C)c3c(c2C)CC[C@@](C)(CCC[C@H](C)CCC[C@H](C)CCCC(C)C)O3)C(C)(C)CCC1 | inactive | inactive | inactive | inactive | inactive | inactive
NCCCC[C@H](NC(=O)[C@@H]1CCCN1C(=O)[C@@H]1CSSC[C@H](NC(=O)CNC(=O)CNC(=O)CN)C(=O)N[C@@H](Cc2ccc(O)cc2)C(=O)N[C@@H](Cc2ccccc2)C(=O)N[C@@H](CCC(N)=O)C(=O)N[C@@H](CC(N)=O)C(=O)N1)C(=O)NCC(N)=O (H-GGGCYFQNCPKG-NH2; disulfide 4-9) | inactive | inactive | inactive | inactive | inactive | inactive
CN1c2cc(O)c(N=NC(N)=O)cc2CC1S(=O)(=O)O (configuration not stated) | inactive | inactive | inactive | inactive | inactive | inactive
OC1OC[C@@H](O)[C@H](O)[C@@H]1O (some centres not stated) | inactive | inactive | inactive | inactive | inactive | inactive
CCOC(=O)Oc1c(OC)cc(C(=O)O[C@@H]2C[C@@H]3CN4CCc5c([nH]c6cc(OC)ccc56)[C@H]4C[C@@H]3[C@H](C(=O)OC)[C@H]2OC)cc1OC | inactive | 10.1 µM (active) | 11.4 µM (active) | 12.7 µM (active) | inactive | inactive
CC1=C(/C=C/C(C)=C/C=C/C(C)=C/C=C/C=C(C)/C=C/C=C(C)/C=C/C2=C(C)C(=O)CCC2(C)C)C(C)(C)CCC1=O | inactive | inactive | inactive | inactive | inactive | inactive
CC(=O)N(CC(C)C(=O)O)c1c(I)cc(I)c(N)c1I (configuration not stated) | inactive | inactive | inactive | inactive | inactive | inactive
CC(C)CN(C[C@@H](OP(=O)(O)O)[C@H](Cc1ccccc1)NC(=O)O[C@H]1CCOC1)S(=O)(=O)c1ccc(N)cc1 | inactive | inactive | inactive | inactive | inactive | inactive
CCC(C)C(C(=O)OCC[N+](C)(CC)CC)c1ccccc1 (configuration not stated) | inactive | 29.8 µM (active) | 29.8 µM (active) | 26.6 µM (active) | inactive | inactive
CCSc1ccc2c(c1)N(CCCN1CCN(C)CC1)c1ccccc1S2 | inactive | 11.4 µM (active) | 14.3 µM (active) | 11.4 µM (active) | inactive | inactive
COc1ccc(CCNC[C@H](O)c2ccc(O)cc2)cc1OC | inactive | inactive | inactive | inactive | inactive | inactive
CCCC(CCC)C(N)=O | inactive | inactive | inactive | inactive | inactive | inactive
C=C[C@]1(C)C[C@@H](OC(=O)CSCCN(CC)CC)[C@]2(C)[C@H](C)CC[C@]3(CCC(=O)[C@H]32)[C@@H](C)[C@@H]1O | inactive | 5.31 µM (active) | 5.96 µM (active) | 6.68 µM (active) | inactive | inactive
CCCC(=O)Nc1c(I)cc(I)c(CC(CC)C(=O)O)c1I (configuration not stated) | inactive | inactive | inactive | inactive | inactive | inactive
CCOC(=O)[C@H](CCc1ccccc1)N[C@H]1CCCN2CCC[C@@H](C(=O)O)N2C1=O | inactive | inactive | inactive | inactive | inactive | inactive
CCCCCCCCCCCCCCCC(=O)OC[C@@H](NC(=O)C(Cl)Cl)[C@H](O)c1ccc([N+](=O)[O-])cc1 | inactive | inactive | inactive | inactive | inactive | inactive
NCCC[C@H](N)CC(=O)N[C@H]1CNC(=O)[C@H]([C@H]2C[C@H](O)NC(N)=N2)NC(=O)/C(=C/NC(N)=O)NC(=O)[C@H](CO)NC(=O)[C@H](CO)NC1=O (β3hOrn-[Dap]SS[ΔAla(Z-3-ureido)][X5]; lactam 1-C) | inactive | inactive | inactive | inactive | inactive | inactive
CC(C(=O)O)c1ccc(N2Cc3ccccc3C2=O)cc1 (configuration not stated) | inactive | inactive | inactive | inactive | inactive | inactive
O=c1[nH]cnc2[nH]cc(CN3CCCCC3)c12 | inactive | inactive | inactive | inactive | inactive | inactive
O=C(O)[C@H]1/C(=C/CO)O[C@@H]2CC(=O)N21 | inactive | inactive | inactive | inactive | inactive | inactive

SMILES | Potency [1] | Potency [2] | Potency [3] | Potency [4] | Potency [5] | Potency [6]
CCCc1ccc(C(=O)O)cc1 | inactive | inactive | inactive | inactive | inactive | inactive
CCCCC[C@H](O)/C=C/[C@@H]1[C@H]2C/C(=C/CCCC(=O)O)O[C@H]2C[C@H]1O | inactive | inactive | inactive | inactive | inactive | inactive
CCCCCCCCCCCC(=O)OC[C@@H](O)C1OC[C@H](O)[C@H]1O (some centres not stated) | inactive | inactive | inactive | inactive | inactive | inactive
COc1cc(C[C@@H]2NCCc3cc(O)c(O)cc32)cc(OC)c1OC | inactive | inactive | inactive | inactive | inactive | inactive
c1ccc2c(c1)Sc1ccccc1N2CCN1CCCC1 | inactive | 10.6 µM (active) | 8.41 µM (active) | 16.8 µM (active) | inactive | inactive
O=C(NNCNNC(=O)c1ccncc1)c1ccncc1 | inactive | inactive | inactive | inactive | inactive | inactive
CCCCCCCCCCCC(=O)N(CCO)CCO | inactive | 29.8 µM (active) | 26.6 µM (active) | 26.6 µM (active) | inactive | inactive
Cc1ccc(C2(O)CCN(CCCC(=O)c3ccc(F)cc3)CC2)cc1 | inactive | 11.9 µM (active) | 11.9 µM (active) | 10.6 µM (active) | inactive | inactive
OCCO[C@@H]1[C@@H](O)[C@H](O)[C@@H](CO)O[C@@H]1O | inactive | inactive | inactive | inactive | inactive | inactive
O=C(CO)[C@@H](O)[C@H](O)[C@@H](O)C(=O)O | inactive | inactive | inactive | inactive | inactive | inactive
CCOC(=O)C1=C(COCCN)NC(C)=C(C(=O)OC)C1c1ccccc1Cl (configuration not stated) | inactive | 7.5 µM (active) | 13.3 µM (active) | 13.3 µM (active) | inactive | inactive
CC(O)[C@@H]1NC(=O)[C@H](Cc2ccccc2)NC(=O)[C@H](C(C)O)NC(=O)[C@H](CCCCN)NC(=O)[C@H](Cc2c[nH]c3ccccc23)NC(=O)[C@H](Cc2ccccc2)NC(=O)[C@H](Cc2ccccc2)NC(=O)[C@H](CC(N)=O)NC(=O)[C@H](CCCCN)NC(=O)[C@@H](NC(=O)CNC(=O)[C@H](C)N)CSSC[C@@H](C(=O)O)NC(=O)[C@H](CO)NC1=O (some centres not stated) | inactive | inactive | inactive | inactive | inactive | inactive
C[C@]12C=CC(=O)C=C1CC[C@@H]1[C@@H]2[C@@H](O)C[C@@]2(C)[C@H]1CC[C@]2(O)C(=O)COC(=O)CCC(=O)O | inactive | inactive | inactive | inactive | inactive | inactive
CO/N=C(\C(=O)N[C@@H]1C(=O)N2C(C(=O)OCOC(=O)C(C)(C)C)=C(/C=C\c3scnc3C)CS[C@H]12)c1csc(N)n1 | inactive | inactive | inactive | inactive | inactive | inactive
COc1cc([C@@H]2c3cc4c(cc3C(O[C@@H]3O[C@@H]5CO[C@@H](C)O[C@H]5[C@H](O)[C@H]3O)C3COC(=O)[C@@H]32)OCO4)cc(OC)c1OP(=O)(O)O (some centres not stated) | inactive | 531 nM (active) and 750 nM (active) | 1.68 µM (active) and 2.37 µM (active) | 53.1 nM (active) and 75 nM (active) | inactive | inactive
Cc1cccc(Nc2ncccc2C(=O)O)c1C | inactive | inactive | inactive | inactive | inactive | inactive
O=C1NCCN1c1ncc([N+](=O)[O-])s1 | inactive | inactive | inactive | inactive | inactive | inactive
O=C(O[C@H]1CN2CCC1CC2)N1CCc2ccccc2[C@@H]1c1ccccc1 | inactive | 11.9 µM (active) | 26.6 µM (active) | 26.6 µM (active) | inactive | inactive
CCOC(=O)CN[C@@H](C(=O)N1CC[C@H]1C(=O)NCc1ccc(/C(N)=N/O)cc1)C1CCCCC1 | inactive | inactive | inactive | inactive | inactive | inactive
Cn1nnnc1SCC1=C(C(=O)O)N2C(=O)[C@@H](NC(=O)[C@H](O)c3ccccc3)[C@H]2SC1 | inactive | inactive | inactive | inactive | inactive | inactive
FC(F)(F)C(F)(F)C(F)(F)C(F)(F)C(F)(F)C(F)(F)F | inactive | inactive | inactive | inactive | inactive | inactive
CCOC(=O)[C@H](CCc1ccccc1)N[C@@H](C)C(=O)N1CC2(C[C@H]1C(=O)O)SCCS2 | inactive | inactive | inactive | inactive | inactive | inactive
N[C@@H](C(=O)N[C@@H]1C(=O)N2C(C(=O)O)=C(Cl)CC[C@H]12)c1ccccc1 | inactive | inactive | inactive | inactive | inactive | inactive
